# In the supplement of paper PMC7156485:
# ± gives the standard deviation of the averaged measurements.
# Experiments:
# Settings in all cases: concentration: 10 µM; 24 h
# HCC1569 [1] = experiment: cell number relative to DMSO (% of DMSO); higher = more cells (less growth inhibition / toxicity)
# Method in brief: (§1)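 Cell number or H1.0 nuclear intensity appears as percent of the plate control, based on the median of replicates. Measurements came from HCC1569 and TDF cells exposed in triplicate to compounds at 10 µM for 24 h at 37 °C, then imaged in six fields per well at ×10. Positional effects were smoothed out of HCC1569 values.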
# TDF [2] = experiment: as above
# Method in brief: as §1
# TDF [3] = experiment: H1.0 immunofluorescence intensity relative to DMSO (% of DMSO); higher = stronger H1.0 induction, active = 120 or more
# Method in brief: as §1
# HCC1569 [4] = experiment: H1.0 immunofluorescence intensity relative to DMSO (% of DMSO); higher = stronger H1.0 induction, active = 140 or more
# Method in brief: as §1
# 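For H1.0 immunofluorescence intensity relative to DMSO in this document: TDF is a line of transformed human dermal fibroblasts of mesenchymal origin.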
# 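For cell number relative to DMSO in this document: TDF denotes transformed human dermal fibroblasts of mesenchymal origin.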
Compound,cell number (HCC1569 [1]),cell number (TDF [2]),H1.0 immunofluorescence intensity (TDF [3]),H1.0 immunofluorescence intensity (HCC1569 [4])
"O=C(Nc1cccc(-c2ccccc2)c1)OC1CCCCC1 [cyclohexyl [1,1'-biphenyl]-3-ylcarbamate]",105,94.2,93.4 (inactive),88.6 (inactive)
CN1CCN(C2=c3ccccc3=Nc3ccc(Cl)cc3N2)CC1 [Clozapine],99.6 ± 4.2,105 ± 0.29,95.4 (inactive),106 (inactive)
C1CCC(C(CC2CCCCN2)C2CCCCC2)CC1.O=C(O)C=CC(=O)O (configuration not stated),19,5.25,273 (active),117 (inactive)
CC(=O)NC1C(N=C(N)N)C=C(C(=O)O)OC1C(O)C(O)CO (configuration not stated),102,115,99.2 (inactive),99 (inactive)
CC1(COc2ccc(CC3SC(=O)NC3=O)cc2)CCCCC1 (configuration not stated) [Ciglitazone],99.8,91.8,102 (inactive),96.6 (inactive)
CC1=NC(=NNc2ccc(C(=O)[O-])cc2)C(COP(=O)([O-])[O-])=C(C=O)C1=O.[Na+].[Na+].[Na+],101,103,93.5 (inactive),103 (inactive)
C=C1C(=CC=C2CCCC3(C)C2CCC3C(C)CCCC(C)C)CC(O)CC1O (configuration not stated) [Alfacalcidol],100,101,96.5 (inactive),101 (inactive)
"Nc1c(C(=O)O)c2nc3c(C(=O)O)cccc3oc-2cc1=O [2-amino-3-oxo-3H-phenoxazine-1,9-dicarboxylic acid]",92,88.1,110 (inactive),101 (inactive)
Cc1ccc(=O)n(-c2ccccc2)c1 [Pirfenidone],102,103,90.3 (inactive),92.5 (inactive)
CC(C)NCC(O)COc1cccc2ccccc12 (stereo not drawn) [Propranolol S(-)],102,104,102 (inactive),101 (inactive)
"OC[C@H]1NC[C@@H](O)[C@@H]1O [1,4-Dideoxy-1,4-imino-D-arabinitol]",105,97.9,88.6 (inactive),90.4 (inactive)
O=c1c2ccccc2[nH]c(=S)n1CCN1CCC(=C(c2ccc(F)cc2)c2ccc(F)cc2)CC1 [Diacylglycerol Kinase Inhibitor II],105 ± 1.1,93.8 ± 1.5,93.9 (inactive),94.1 (inactive)
CCCNC1CCc2nc(N)sc2C1 (configuration not stated) [Pramipexole],101,97.5,94.4 (inactive),107 (inactive)
CC(C)C(CO)Nc1nc(Nc2cccc(Cl)c2)c2ncn(C(C)C)c2n1 (configuration not stated),65.5,60.6,120 (inactive),174 (active)
"C#CCN[C@H]1CCc2ccccc21 [N-[(1S)-2,3-dihydro-1H-inden-1-yl]-N-(2-propynyl)amine]",102,104,92.2 (inactive),98.1 (inactive)
"Nc1nc2ccc(Cl)cc2n2c(-c3ccccc3)nnc12 [8-chloro-1-phenyl[1,2,4]triazolo[4,3-a]quinoxalin-4-ylamine]",104,102,93.9 (inactive),99 (inactive)
Cl.Cl.OCCN1CCN(CCCN2c3ccccc3C=Cc3ccccc32)CC1,102,98.8,99.1 (inactive),106 (inactive)
CCCCC=CCCCCCCCCC(=O)O [10(Z)-Pentadecenoic acid],101,102,103 (inactive),104 (inactive)
